Compounds without any hit were thinned out: in the full panel of roughly 83,000, 20% have a hit.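 Single-dose data. Exposure time 48 hours. Values below 10 considered active.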 Values without a mark were called inactive. Active and inactive are the calls of the source.
Tests used:
Test in all cases: NCI-60 one-dose screen, 48 h (100 = growth as untreated, 0 = no growth, -100 = all killed)
Conditions in all cases: 10 µM unless noted
DU-145 prostate = system: DU-145 prostate
K-562 leukemia = system: K-562 leukemia
MALME-3M melanoma = system: MALME-3M melanoma
MDA-MB-231 breast = system: MDA-MB-231 breast
RXF 393 renal = system: RXF 393 renal
SF-268 CNS = system: SF-268 CNS
SF-295 CNS = system: SF-295 CNS
SF-539 CNS = system: SF-539 CNS
UACC-257 melanoma = system: UACC-257 melanoma
M14 melanoma = system: M14 melanoma
HCT-15 colon = system: HCT-15 colon
HT29 colon = system: HT29 colon
SNB-75 CNS = system: SNB-75 CNS
SNB-19 CNS = system: SNB-19 CNS
U251 CNS = system: U251 CNS
PC-3 prostate = system: PC-3 prostate
UACC-62 melanoma = system: UACC-62 melanoma
LOX IMVI melanoma = system: LOX IMVI melanoma
SK-MEL-28 melanoma = system: SK-MEL-28 melanoma
SK-MEL-5 melanoma = system: SK-MEL-5 melanoma

SMILES | growth (DU-145 prostate) | growth (K-562 leukemia) | growth (MALME-3M melanoma) | growth (MDA-MB-231 breast) | growth (RXF 393 renal) | growth (SF-268 CNS) | growth (SF-295 CNS) | growth (SF-539 CNS) | growth (UACC-257 melanoma) | growth (M14 melanoma) | growth (HCT-15 colon) | growth (HT29 colon) | growth (SNB-75 CNS) | growth (SNB-19 CNS) | growth (U251 CNS) | growth (PC-3 prostate) | growth (UACC-62 melanoma) | growth (LOX IMVI melanoma) | growth (SK-MEL-28 melanoma) | growth (SK-MEL-5 melanoma)
O=C(CC1(O)C(=O)Nc2ccc(Cl)cc21)c1ccc(C(=O)NCC2CCC3(CC2)OOC2(CCCCC2)OO3)cc1 (stereo unspecified) | -60.1% (active) | -56.9% (active) | -51.5% (active) | 16.8% | 18.5% | 32.9% | 37.6% | -52.5% (active) | 37.8% | 52% | 49.1% | 15.1% | -3.77% (active) | 30.3% | -54.2% (active) | -34.2% (active) | 50.7% | 32.3% | 69.2% | 
CCC1CC(O)c2c(O)c3c(c(O)c2C1O)C(=O)c1cccc(O)c1C3=O (stereo unspecified) (tested in a mixture with another compound) | -1.28% (active) | -44.1% (active) | -92.3% (active) | -18.8% (active) | -27% (active) | -24% (active) | -24% (active) | -64.5% (active) | -25.3% (active) | -97.1% (active) | -20.2% (active) | -24.6% (active) | -93.5% (active) | -16.4% (active) | -12.2% (active) | -33.4% (active) | -71.7% (active) | -28.1% (active) |  | 
C=C(C)[C@@]12OC3(/C=C/C=C/CCCCC)O[C@@H]1[C@@H]1[C@@H]4O[C@]4(CO)[C@@H](O)[C@]4(O)C(=O)C(C)=C[C@H]4[C@@]1(O3)[C@H](C)[C@H]2OC(=O)c1ccccc1 | 38.4% | 24.9% | 88.3% | 52% | 71% | 40.7% | 39.6% | 63.8% | 97% | 36.3% | 67.1% | 14.1% | 56.6% | 92.8% | 53.2% | 28.6% | 59.7% | 50.9% | 81.5% | 
CCCCC1(CCC)C(=O)NC(=S)NC1=O | 119% | 121% | 119% | 113% | 195% | 107% | 102% | 94.9% | 131% | 106% | 93.7% | 105% | 77.5% |  | 95.9% | 80.4% | 104% | 103% | 108% | 104%
Fc1ccc2c(c1)c(-c1nc(-c3c[nH]c4ncccc34)cs1)cn2CCCCN1CCCCC1 | -93.1% (active) | -74.1% (active) | -73% (active) | -88.4% (active) | -73.1% (active) | -77.5% (active) | -60.7% (active) | -82.4% (active) | -87.2% (active) | -88.5% (active) | -72% (active) | -97% (active) | -70.5% (active) | -88.5% (active) | -87.7% (active) | -86.5% (active) |  | -79.3% (active) | -86.9% (active) | -83.1% (active)
CC[C@]12C=CCN3CC[C@@]4(c5ccc(OC)cc5N(C)[C@H]4[C@@](O)(C(=O)OC)[C@@H]1OC(=O)CCCC[P+](c1ccccc1)(c1ccccc1)c1ccccc1)[C@@H]32 | 14.7% | 21.7% | -35.8% (active) | -2.41% (active) | -13.3% (active) | 16.2% | 58.1% | 19% | 2.15% (active) | 29.4% | 99.3% | 2.65% (active) | -12.8% (active) | 12.7% | 10.9% |  | -6.54% (active) | 18.5% | 12.5% | -72.9% (active)
COc1ccc2c(c1)c(-c1nc(-c3c[nH]c4ncccc34)cs1)cn2CCCCN1CCCCC1 | -14.6% (active) | -73.7% (active) | -76.1% (active) | -75.9% (active) | -85.8% (active) | -50.9% (active) | -64.9% (active) | -80.9% (active) | -82.3% (active) | -88% (active) | -76.7% (active) | -72.4% (active) | -75.4% (active) | -71.1% (active) | -75.3% (active) | -79% (active) |  | -83.1% (active) | -85.1% (active) | -81.3% (active)
CC[C@H](C)[C@H](NC(=O)C12C3C4C1C1C2C3C41NC)C(=O)N(C)[C@H](C[C@@H](OC(C)=O)c1nc(C(=O)N[C@@H](Cc2ccccc2)C[C@H](C)C(=O)OC)cs1)C(C)C (stereo partly specified) | 7.38% (active) | 9.19% (active) | 50.1% | 29.1% | 39.4% | 30% | 19.4% | -5.82% (active) | 42.1% | -14.4% (active) | 18.4% | 2.58% (active) | 31.4% | 49.6% | 11.6% | 21.2% |  | 15.7% | 58.1% | 3.34% (active)
